From PubChem BioAssay AID1159580 (chemical genetic matrix, 2015)
Several values for one entry are separate records, joined by “and”; a condition that tells them apart may be missing. Equal values may be shown once. Among all 5,500 compounds or so, about 2,000 (36%) were called active. Roughly 18% stayed inconclusive and do not appear here. Cut-off read from the data, not from the text of the source: active = normalized growth mostly below about 0.91 (no sharp cut-off); inconclusive = no clear call, values can overlap the other calls; inactive = mostly above about 0.92. The list shows a part of the results.

Experiment: chemical genetic growth profiling, strain panel (AID 1159580);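 note: tested at 20 µM; growth read once vehicle control cultures reached saturation at 30 °C; 1 = growth at the plate median or of vehicle wells; lower values mean less growth of the strain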
Details: S. cerevisiae deletion strains, growth OD

Measured: normalized growth

O=C1NCC2(CCN(CCc3ccccc3)CC2)O1
inactive: locus YAL013W, strain DEP1, hits give low values 1.02 | locus YAL021C, strain ccr4, hits give low values 0.973 | locus YAL026C, strain drs2, hits give low values 0.99 | locus YAL030W, strain snc1, hits give low values 1 | locus YAL040C, strain CLN3, hits give low values 1 | locus YBL061C, strain skt5, hits give low values 0.983 | locus YBR009C, strain hhf1, hits give low values 0.992 | locus YBR021W, strain FUR4, hits give low values 1.01 | locus YBR023C, strain chs3, hits give low values 0.993 | locus YBR171W, strain sec66, hits give low values 0.99 | locus YBR229C, strain ROT2, hits give low values 1.01 | locus YBR231C, strain swc5, hits give low values 0.985 | locus YBR279W, strain paf1, hits give low values 1.01 | locus YCL011C, strain gbp2, hits give low values 1.01 | locus YCL016C, strain dcc1, hits give low values 1.02 | locus YCL029C, strain bik1, hits give low values 1 | locus YCL061C, strain MRC1 (second series), hits give low values 1.01 | locus YCL069W, strain vba3, hits give low values 0.982 | locus YCR088W, strain abp1, hits give low values 1.01 | locus YDL005C, strain med2, hits give low values 0.987 | locus YDL035C, strain GPR1, hits give low values 1.01 | locus YDL040C, strain nat1, hits give low values 0.996 | locus YDL074C, strain BRE1, hits give low values 1.02 | locus YDL101C, strain DUN1, hits give low values 1.02 | locus YDL134C, strain PPH21, hits give low values 1 | locus YDL185W, strain tfp1, hits give low values 1.01 | locus YDL192W, strain arf1, hits give low values 1.01 | locus YDR001C, strain nth1, hits give low values 0.99 | locus YDR069C, strain doa4, hits give low values 0.983 | locus YDR101C, strain arx1, hits give low values 0.994 | locus YDR137W, strain rgp1, hits give low values 0.989 | locus YDR150W, strain NUM1, hits give low values 1 | locus YDR159W, strain sac3, hits give low values 0.989 | locus YDR162C, strain NBP2, hits give low values 1.01 | locus YDR195W, strain ref2 0.973 | locus YDR297W, strain sur2, hits give low values 1 | locus YDR318W, strain mcm21, hits give low values 1.01 | locus YDR334W, strain swr1, hits give low values 0.983 | locus YDR335W, strain msn5, hits give low values 0.971 | locus YDR363W, strain ESC2, hits give low values 1 | locus YDR388W, hits give low values 1 | locus YDR392W, strain spt3, hits give low values 1.02 | locus YDR502C, strain sam2, hits give low values 0.995 | locus YEL003W, strain gim4, hits give low values 0.99 | locus YEL037C, strain rad23, hits give low values 0.982 | locus YEL061C, strain CIN8 (second series), hits give low values 0.978 | locus YEL061C, strain CIN8, hits give low values 1 | locus YER002W, strain NOP16, hits give low values 1.01 | locus YER015W, strain faa2, hits give low values 1 | locus YER016W, strain bim1, hits give low values 1.01 | locus YER110C, hits give low values 1 | locus YER111C, strain swi4, hits give low values 0.992 | locus YER155C, strain BEM2 (second series), hits give low values 0.996 | locus YER155C, strain BEM2, hits give low values 1 | locus YER167W, strain BCK2, hits give low values 1 | locus YFR010W, strain ubp6, hits give low values 0.965 | locus YGL078C, strain dbp3, hits give low values 0.994 | locus YGL086W, strain mad1, hits give low values 0.993 | locus YGL167C, strain pmr1, hits give low values 0.982 | locus YGL173C, strain kem1, hits give low values 0.979 | locus YGL227W, strain vid30, hits give low values 1 | locus YGL240W, strain doc1, hits give low values 0.969 | locus YGL248W, strain PDE1, hits give low values 1.01 | locus YGL253W, strain hxk2, hits give low values 0.982 | locus YGR078C, strain PAC10, hits give low values 1.01 and 1.02 | locus YGR135W, strain pre9, hits give low values 0.999 | locus YGR229C, strain SMI1, hits give low values 1 | locus YGR252W, strain gcn5, hits give low values 0.944 | locus YHR013C, strain ard1, hits give low values 0.974 | locus YHR027C, strain rpn1, hits give low values 1 | locus YHR030C, strain SLT2, hits give low values 1.01 and 0.988 | locus YHR079C, strain IRE1 (second series), hits give low values 1.01 | locus YHR079C, strain IRE1, hits give low values 0.979 | locus YHR094C, strain hxt1, hits give low values 1 | locus YHR129C, strain ARP1, hits give low values 1.02 | locus YHR142W, strain chs7, hits give low values 0.966 | locus YHR200W, strain rpn10, hits give low values 0.994 | locus YIL066C, strain RNR3, hits give low values 1.01 | locus YIL073C, strain SPO22, hits give low values 1.01 | locus YIL125W, strain kgd1, hits give low values 0.998 | locus YIR030C, strain dcg1, hits give low values 0.994 | locus YJL092W, strain hpr5, hits give low values 0.997 | locus YJL095W, strain BCK1 (second series), hits give low values 0.993 | locus YJL095W, strain BCK1, hits give low values 1.04 and 0.982 | locus YJL115W, strain asf1, hits give low values 0.976 | locus YJL129C, strain trk1, hits give low values 0.967 | locus YJL134W, strain LCB3, hits give low values 1.01 | locus YJL154C, strain vps35, hits give low values 1 | locus YJL164C, strain tpk1, hits give low values 1.01 | locus YJL166W, strain qcr8, hits give low values 0.997 | locus YJL168C, strain set2, hits give low values 1.01 | locus YJL187C, strain SWE1 (second series), hits give low values 1.02 | locus YJR043C, strain POL32, hits give low values 1.02 | locus YJR066W, strain TOR1, hits give low values 0.913 | locus YJR075W, strain HOC1, hits give low values 1 and 0.995
